SMILES strings stand for the structures. The whole screen tested about 320,000 compounds, of which about 2,100 (0.66%) were called active. Inconclusive results (about 53%) are left out. Calls come from the whole dose curve; as a rule, active = well fitted inhibition curve with a large enough effect in the signal ratio, with a control signal flat (not every such curve was filed as active); inconclusive = small, poorly fitted or top-dose-only effect, or effect the other way, or a change in a side signal; inactive = flat fitted curve, though single readings scatter; the % refers to the signal ratio. The entries come from a sample that favours actives as a whole.
Potency is the fitted concentration of half-maximal effect.

The assay is described as follows: qHTS Assay for Lipid Storage Modulators in Drosophila S3 Cells.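 For cell number change: cells counted by Cell Tracker Red CMTPX staining in the red channel.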 As to conditions: BODIPY lipid droplet fluorescence, 18-24 h, cells fed with added oleic acid; cell number change: measured here: cell count max response; series mostly up to 46.1 µM. The essentials: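 Laser-scanning cytometry quantifies lipid droplet accumulation (500–530 nm total intensity; droplet/cell object ratio) in oleic acid-fed (400 uM added) Drosophila S3 cells treated with a concentration series. 20 uM Triacsin C defined 100% inhibition.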
On to `COc1ccc(NC(=O)Cc2ccccc2)cc1`, for which the Potency result is “inactive” and the cell number change was -1.56%.

In the case of `O=C(CNC(=O)c1ccco1)N=Nc1c(O)[nH]c2ccc([N+](=O)[O-])cc12`, the Potency was 1.03 µM (active) and the cell number change was 26.6%.

Turning to `CCn1c(C)c(C(C)=O)c(SC)nc1=S`, the Potency is 23.1 µM (active) and the cell number change was -9.08%.

`COc1cccc(NS(=O)(=O)c2ccc3c(c2)N(C(C)=O)CCS3)c1`: the Potency entry is “inactive”.

With `COC(=O)c1sc(N)c(C(=O)OC)c1COC(=O)C12CC3CC(CC(O)(C3)C1)C2`, the Potency result was “inactive” and the cell number change is -15.1%.

With `COC(=O)CNC(=O)COc1ccccc1`, the Potency is 25.9 µM (active) and the cell number change was found to be 0.31%.

For `COc1ccc(C(=O)N/N=c2\oc3ccccc3cc2C(=O)NCc2ccccc2)cc1`, the Potency result was “inactive” and the cell number change is 2.22%.

Take `CCOC(=O)C1CCN(C(=O)c2cccc(N3C(=O)NC4CC3(C)Oc3ccc(C)cc34)c2)CC1` (configuration not stated): the Potency result was “inactive”.

For `Cc1c(CNC(=O)C2CC2)c(-n2cccc2)n(Cc2ccccc2)c1C`, the Potency result is “inactive” and the cell number change was 18.9%.

In the case of `O=C(C(c1ccccc1)c1ccccc1)N1CCN(CC(O)COc2ccccc2)CC1` (configuration not stated), the Potency is 4.61 µM (active) and the cell number change is -10.2%.

In the case of `CC(C)Oc1ccc(C(=O)Nc2ccc3c(c2)n(C)c(=O)n3C)cc1`, the Potency was 18.4 µM (active) and the cell number change was -24.3%.

Take `O=C(CN1CCN(S(=O)(=O)c2ccccc2[N+](=O)[O-])CC1)Nc1ccc(N2CCOCC2)cc1`: the Potency entry was “inactive” and the cell number change was 26.6%.

Consider `FC(F)(F)c1nnc(-c2ccccc2)nc1N1CCOCC1`, for which the Potency result is “inactive”.

For `O=C(OC1CCOC1=O)c1cc(-c2cccc(Br)c2)nc2ccccc12` (configuration not stated), the Potency entry is “inactive” and the cell number change is 21.7%.

Consider `O=C(C1=C(O)C(=O)N(CCN2CCOCC2)C1c1ccc(F)cc1)c1cccs1` (configuration not stated), for which the Potency is 18.4 µM (active) and the cell number change was -5.07%.

As for `COc1cc(NC(=O)CSc2nnnn2C2CCCC2)cc(OC)c1`, the Potency result was “inactive” and the cell number change was determined as 5.13%.

Regarding `CCSc1nnc(NC(=O)CSc2nnc(-c3c[nH]c4ccccc34)n2CC)s1`, the Potency result is “inactive” and the cell number change was determined as 11.1%.

In the case of `COc1ccccc1-c1cc(C(=O)N2CCc3ccccc3C2)c2ccccc2n1`, the Potency entry was “inactive” and the cell number change worked out at -2.91%.

As for `CCc1nnc(NC(=O)CSc2nc3ccccc3o2)s1`, the Potency result is “inactive”.

As to `O=C(CCc1nnc2n(CCc3ccccc3)c(=O)c3ccccc3n12)NCCCN1CCCCC1`, the Potency result is “inactive” and the cell number change is -8.94%.

As for `COc1cc(C2/C(=C(\O)c3ccc4c(c3)CC(C)O4)C(=O)C(=O)N2CC2CCCO2)cc(OC)c1OC` (configuration not stated), the Potency was 1.3 µM (active) and the cell number change is -16%.

Take `CCc1ccc(-c2cc(C)no2)cc1S(=O)(=O)N1CCOc2ccccc21`: the Potency was 16.4 µM (active) and the cell number change was -0.472%.

For the compound `CN(CCCNC(=O)COc1cc(=O)n(C)c2ccccc12)Cc1ccccc1`, the Potency entry was “inactive” and the cell number change was 1.19%.

On to `CCOC(=O)C1CCN(c2cc3c(cc2NC(=O)c2ccc(F)cc2)n(C)c(=O)n3C)CC1`, for which the Potency entry is “inactive” and the cell number change amounted to -8.96%.

For the compound `COc1ccc(C(=O)COC(=O)CNC(=O)c2ccc(OC)cc2)cc1`, the Potency result is “inactive”.

For `Cc1ccc(S(=O)(=O)Cc2ccc([N+](=O)[O-])cc2)cc1`, the Potency entry is “inactive” and the cell number change was -6.56%.

In the case of `COc1ccc(NC(C)=[N+](C)CCNS(=O)(=O)c2ccc(Cl)cc2)cc1`, the Potency entry was “inactive”.

For the compound `Cc1cc2nnc(SCC(=O)Nc3cccc(S(=O)(=O)N4CCOCC4)c3)n2c2ccccc12`, the Potency result is “inactive” and the cell number change was 5.18%.

In the case of `COc1ccc(N2C(=O)[C@@H]3Cc4ccccc4CN3C2=O)cc1`, the Potency entry was “inactive” and the cell number change is -10.6%.

Take `CC(C)c1c(C(=O)N/N=C/c2cccc(OCc3ccc(F)cc3)c2)nnn1-c1nonc1N`: the Potency entry is “inactive” and the cell number change was 11.8%.

Consider `Cc1cc(C)n2c(SCc3c(C)noc3C)nnc2n1`, for which the Potency result was “inactive” and the cell number change is 2.46%.

`CCc1ccc(N(CC(=O)O)S(=O)(=O)c2c(C)noc2C)cc1`: the Potency entry was “inactive” and the cell number change is 7.92%.

On to `CCCOc1cccc(C2/C(=C(\O)c3ccc4c(c3)OCCO4)C(=O)C(=O)N2CCCn2ccnc2)c1` (configuration not stated), for which the Potency entry was “inactive” and the cell number change was -8.73%.

As to `O=C(Nc1ccon1)c1ccccc1F`, the Potency was 23.1 µM (active) and the cell number change was -7.37%.

As for `Cc1cc(C)cc(NC(=O)CSc2nc3ccccc3nc2N2CCCCC2)c1`, the Potency result is “inactive” and the cell number change was 10.1%.

As for `Cc1ccc(-c2csc3nc[nH]c(=O)c23)cc1C`, the Potency entry was “inactive” and the cell number change came out at -18.4%.

Turning to `O=C(NCC(c1ccccc1)N1CCCC1)C1CCN(C(=O)Nc2ccccc2)CC1` (configuration not stated), the Potency result was “inactive” and the cell number change is -22%.

Consider `O=C(CN1CCCCC1)N1CCCc2ccccc21`, for which the Potency entry is “inactive” and the cell number change is 7.83%.

As for `CC(C)(CNS(=O)(=O)c1ccc(F)cc1)CNS(=O)(=O)c1ccc(F)cc1`, the Potency result was “inactive” and the cell number change stood at 6.92%.

As for `COCCNC(=O)CC(NS(=O)(=O)c1ccc(NC(C)=O)cc1)C(C)C` (configuration not stated), the Potency is 5.8 µM (active) and the cell number change was -2.55%.

Consider `CCOc1cc(/C=N/NC(=O)c2ccccn2)ccc1OC(=O)c1ccc(F)cc1`, for which the Potency entry was “inactive” and the cell number change was 5.41%.

Regarding `COc1cc(/C=C2\SC(=S)N(CC(=O)Nc3ccc(O)cc3)C2=O)cc(OC)c1OC`, the Potency result is “inactive” and the cell number change was 19.7%.

`Cc1cc2c(cc1S(=O)(=O)N1CCN(c3ccccc3)CC1)OCCN2C`: the Potency result was “inactive” and the cell number change was -3.46%.

As for `Cc1cccc(C)c1NC(=S)N1CCC(N(C)CC2CCCO2)CC1` (configuration not stated), the Potency was 20.6 µM (active) and the cell number change was -14.4%.

In the case of `CC(C)OC(=O)/C(C#N)=C\c1cccnc1`, the Potency result was “inactive” and the cell number change came to 5.73%.

With `CCCNc1c(NS(=O)(=O)c2ccc(NC(=O)CC)cc2)c(=O)oc2ccccc12`, the Potency result was “inactive” and the cell number change was -23.3%.

Consider `CN(C)CCCNC(=O)C1CCNCC1`, for which the Potency entry was “inactive” and the cell number change was found to be -14.6%.

With `Cc1ccc(S(=O)(=O)N2CCCCC2CCNC(=O)C(=O)NCc2ccccc2)cc1` (configuration not stated), the Potency entry was “inactive”.

For the compound `Cc1ccc(NC(=O)c2sc3nc4c(c(-c5ccco5)c3c2N)CCC4)cc1`, the Potency entry is “inactive” and the cell number change is -11.1%.

Regarding `COCCN(C(=O)CCC(=O)Nc1nccs1)C(C(=O)NC(C)(C)C)c1ccc(F)cc1` (configuration not stated), the Potency result is “inactive” and the cell number change amounted to 9.66%.

On to `COc1ccc(O)c(-c2cc(-c3ccccc3[N+](=O)[O-])[nH]n2)c1`, for which the Potency result was “inactive” and the cell number change worked out at -1.9%.

As for `CC(NC(=O)c1ccncc1)C(c1cccs1)N1CCOCC1` (configuration not stated), the Potency result is “inactive” and the cell number change is 1.4%.

As for `COC(=O)CSc1n[nH]c(=S)s1`, the Potency entry is “inactive” and the cell number change was -9.98%.

On to `O=S(=O)(c1ccccc1)N1N=C(c2ccc(Br)cc2)CC1c1ccco1` (configuration not stated), for which the Potency was 16.4 µM (active) and the cell number change was 13.4%.

On to `CCC1CN(C(=O)N2CCC(C(=O)NCCc3ccc(OC)cc3OC)CC2)c2ccccc2O1` (configuration not stated), for which the Potency was 5.17 µM (active) and the cell number change is 1.47%.

In the case of `CCCc1nnc(NC(=O)CS(=O)(=O)c2ccccc2)s1`, the Potency result is “inactive” and the cell number change was -20%.

As for `CCn1cc(CN2CCC(n3nccc3NC(=O)c3ccc(OC)cc3)CC2)cn1`, the Potency result is “inactive” and the cell number change came to -5.94%.

For the compound `COc1ccccc1NC(=O)N1C2CCCC1CC(NC(=O)c1ccccc1)C2` (configuration not stated), the Potency entry was “inactive” and the cell number change is 9.36%.

As for `CC1Cc2cc(/C(O)=C3/C(=O)C(=O)N(CC4CCCO4)C3c3ccco3)ccc2O1` (configuration not stated), the Potency result was “inactive” and the cell number change came to 9.06%.

Turning to `COc1cc(F)c(C2=CC(=O)C[C@H](c3ccc4c(c3)OCO4)C2)cc1F`, the Potency result is “inactive” and the cell number change amounted to -8.29%.

In the case of `COCCCn1c(SCC(=O)NC(C)C)nnc1-c1ccccc1`, the Potency entry was “inactive” and the cell number change is 1.73%.

Consider `CCOC(=O)NC(O)C(=O)c1ccc(F)cc1` (configuration not stated), for which the Potency entry is “inactive”.

On to `CN1C(=O)/C(=C/c2cccc(Cl)c2)Sc2ccc(C(=O)N3CCOCC3)cc21`, for which the Potency result was “inactive”.

Source of the values: PubChem BioAssay AID2685 (National Center for Advancing Translational Sciences (NCATS), 2010).
